Peg3 prom inh-1: inhibitors of Peg3 promoter | inhibition, % at 20 µM | 360,000 tested, 1.7% active | HeLa PEG-Prom luciferase reporter, luminescence, overnight;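 active = inhibition of at least 50% at 20 µM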
TRPM1 prom inh: reduces MITF-dependent TRPM1 promoter luciferase signal | 330,000 tested, 0.83% active | SK-MEL-5 TRPM1 promoter luciferase, 24 h | inhibition, % at 12.5 µM | AID 488899;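 active = mean inhibition across replicates of 60% or more, whatever share of single replicates reaches that level; inconclusive = some that reach 60%, reason not given; inactive = mean inhibition across replicates below 60%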
CF NFkB block: inhibitors of cystic fibrosis induced NF-kB. KKLEB NF-kB-GFP reporter, PAF-induced, GFP fluorescence overnight. inhibition, % at 5 µM. 360,000 tested, 0.86% active. AID 588850;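 active = at least 50% inhibition at 5 µM, scaled per plate between neutral and stimulator controls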;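 also: PAF is a Pseudomonas aeruginosa culture filtrate used as stimulus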
HIF-2a block: HIF-2a inhibition | 786-0 RCC cells HIF-2a reporter, luciferase luminescence, overnight | inhibition, % at 18.8 µM | 360,000 tested, 0.72% active;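 active = inhibition of the luminescence signal of 40% or more relative to plate controls, in a single-dose primary screen at 18.75 µM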
KKLEB tox: counter-screen for CF NF-kB inhibitors: cytotoxicity | 360,000 tested, 0.36% active | AID 602141 | KKLEB CF airway cells viability, ATPlite luminescence, overnight; active compounds read low; cells stimulated with P. aeruginosa culture filtrate | activity change (cytotoxicity), % at 5 µM;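 active = corrected activity change at or below -50% at 5 µM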
Shn3 3UTR inh: reduces Shn3 3'UTR luciferase signal in osteoblasts; Clone20 osteoblast Shn3 3'UTR firefly luciferase, 24 h; inhibition, % at 12.5 µM; 360,000 tested, 0.52% active;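 active = mean inhibition of at least 75% with every replicate also reaching 75%; inconclusive = mean inhibition at least 75% but some replicate below; inactive = mean inhibition below 75%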
Peg3 prom inh-2: confirmation of Peg3 promoter inhibitors. shares compounds with Peg3 prom inh-1. HeLa PEG-Prom luciferase reporter, luminescence, overnight. inhibition, % at 20 µM. 1,300 tested, 84% active. AID 602417;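 active = at 20 µM dose, 40% or more inhibition averaged across four replicates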
Large screens that a line does not name were inactive (follow-up assays come after a bar, where shown). This is a sample that favours compounds with a hit; in the whole collection about 2.8% have one here.

C=C1CCC2[C@](C)(CO[C@@H]3O[C@H](CO)[C@@H](O)[C@H](O)[C@H]3O)CCC[C@@]2(C)[C@@H]1CCC1=CCOC1=O (stereo partly drawn)	none (no result: TRPM1 prom inh)
COc1cc2sc3ccc(C#CC4(O)CCCCC4)cc3c(=O)c2cc1OC	none
CC(=O)c1ccc(Nc2nc(C(N)CC(C)C)cs2)cc1 (stereo not drawn)	none (no result: TRPM1 prom inh)
Cc1nc(-c2ccc(NC(=O)c3ccco3)cc2)cs1	Peg3 prom inh-1 82.5, TRPM1 prom inh 73.4, HIF-2a block 63.8, KKLEB tox -53.5 | Peg3 prom inh-2 66.6
COc1ccc(N=C(c2ccccc2)c2c(C)[nH]n(-c3ccccc3)c2=O)c(OC)c1	none
CCOc1cc(/C=C2\C(=O)N(Cc3ccc(C)cc3)C(C)=C2C(=O)OC)ccc1O	none
COC(=O)c1ccc(OCC2c3cc(OC)c(OC)cc3CCN2C(=O)c2ccco2)cc1 (stereo not drawn)	Peg3 prom inh-1 60.1 | Peg3 prom inh-2 44.6
CCCCNC(=O)O[C@@H]1C[C@H]2CCCC(=O)N3CC[C@@H](C1)[C@@H]23	none
COc1ccc(NS(=O)(=O)c2ccc3ccccc3c2)c2ncccc12	Peg3 prom inh-1 51.0, CF NFkB block 51.1 | Peg3 prom inh-2 51.6
CC(C)CC1C(=O)N(Cc2cn(CCC3OCCCO3)nn2)CCS(=O)(=O)N1Cc1ccc(-c2ccc(Cl)cc2)cc1 (stereo not drawn)	none (no result: TRPM1 prom inh)
O=C(C=Cc1ccccn1)c1ccccc1	Peg3 prom inh-1 101, TRPM1 prom inh 70 | Peg3 prom inh-2 87
CC1CCCCN1S(=O)(=O)Cc1ccccc1Cl (stereo not drawn)	none
CC(=O)NC(c1ccc2ccccc2c1)c1ccc2cccnc2c1O (stereo not drawn)	Peg3 prom inh-1 64, Shn3 3UTR inh 85 | Peg3 prom inh-2 71
COc1ccc(-c2cc(C(=O)N(C)CC(=O)Nc3ccccc3Br)c3ccccc3n2)cc1OC	Peg3 prom inh-1 54 | Peg3 prom inh-2 inactive
Cc1ccc(-c2ccccc2[C@@H]2C[C@H]3CN(C)C(=O)[C@]34CCCN24)o1	none
COc1ccc(-c2cc(C(=O)N(C)Cc3ccccc3F)c3ccccc3n2)cc1OC	Peg3 prom inh-1 61 | Peg3 prom inh-2 60
COc1cccc(CN(C)C(=O)c2cc(-c3cccs3)nc3ccccc23)c1	Peg3 prom inh-1 61 | Peg3 prom inh-2 67
C[C@@H]1CN([C@@H](C)CO)C(=O)CCCn2nncc2CO[C@@H]1CN(C)S(=O)(=O)c1ccc(Oc2ccccc2)nc1	none (no result: TRPM1 prom inh)
O=[N+]([O-])C1C(c2ccccc2)=NOC1c1ccccc1O (stereo not drawn)	none
CC(C)[C@H](NC(=O)c1ccccc1F)C(=O)OCCN1C(=O)c2ccccc2C1=O	none
C/C(=N\NC(=S)Nc1ccc(C)cc1)c1cccc(N)c1	none
Cc1cc[n+](Cc2ccccc2)c(N)c1	none
CCCC(=O)OCCNc1cc(SCc2ccco2)c2nonc2c1[N+](=O)[O-]	none
O=C(c1ccco1)N1CCN(c2ccc([N+](=O)[O-])cn2)CC1	none
COc1cc(/C=C/c2ccc3cccc(O)c3n2)ccc1O	Peg3 prom inh-1 103 | Peg3 prom inh-2 57
CC(C)N(C(=O)[C@H]1CC(CC(=O)NCc2cccc(C(F)(F)F)c2)C(=O)N2CCc3c([nH]c4ccccc34)[C@]12C)C(C)C (stereo partly drawn)	Peg3 prom inh-1 68.3 | Peg3 prom inh-2 inactive
Cc1c(N2C(=O)c3ccccc3C2(O)c2ccccc2)c(=O)n(-c2ccccc2)n1C (stereo not drawn)	none
COCCn1c(SCC(=O)Nc2ccccc2OC)nc2c([nH]c3ccccc32)c1=O	none
O=C(CCN1C(=O)/C(=C/c2cccs2)SC1=S)Nc1ccccc1O	none
CCC[C@H](CN[C@@H](CNC)[C@H](C)O)NCCc1ccc(OC)cc1	none
Cc1ccc(-c2nnc(N3CCN(c4ccccn4)CC3)c3ccccc23)cc1	Peg3 prom inh-1 77 | Peg3 prom inh-2 84
CN(C)CCCC1(O)c2ccccc2C=Cc2ccccc21	none
COc1cc(-c2cc(C(=O)N(C)Cc3ccccc3)c3ccccc3n2)cc(OC)c1OC	Peg3 prom inh-1 56 | Peg3 prom inh-2 52
NC(c1csc(Nc2nccc(C(F)(F)F)n2)n1)C1CCCCC1 (stereo not drawn)	Peg3 prom inh-1 82.5 (no result: TRPM1 prom inh) | Peg3 prom inh-2 94.0
CCOC(=O)Cc1csc(NS(=O)(=O)c2ccc([N+](=O)[O-])cc2)n1	none
Cc1ccc2nc(N3CCN(c4cccc(C)c4C)CC3)c3nnnn3c2c1	none
COc1ccc(NC(=O)Nc2nc(C(N)C3CCCCC3)cs2)cc1 (stereo not drawn)	Peg3 prom inh-1 54.4 (no result: TRPM1 prom inh) | Peg3 prom inh-2 71.4
CCCN(CCC)S(=O)(=O)c1ccc(Cl)c([N+](=O)[O-])c1	Peg3 prom inh-1 94.3, CF NFkB block 59.7, KKLEB tox -50.1 | Peg3 prom inh-2 inactive
CN(CC(=O)Nc1cccc(F)c1)CC(=O)Nc1cc(S(=O)(=O)N2CCOCC2)ccc1Cl	none
CCOC(=O)CN1C(=O)/C(=C/c2ccccc2Br)Oc2ccccc21	none
COc1cccc(Nc2nc(C(N)C3CCCCC3)cs2)n1 (stereo not drawn)	Peg3 prom inh-1 95.6 (no result: TRPM1 prom inh) | Peg3 prom inh-2 63.4
O=C(c1ccoc1)N1CCN(c2cc(-c3cccnc3)nc3cc(-c4cccc(Cl)c4)nn23)CC1	Peg3 prom inh-1 54 (no result: TRPM1 prom inh) | Peg3 prom inh-2 inactive
COc1ccc(CCNC(=O)C(=O)NCC2CCCN2S(=O)(=O)c2ccccc2)cc1OC (stereo not drawn)	Peg3 prom inh-1 56.3 | Peg3 prom inh-2 57.7
CCCCCCC=C1CCC(CN2CCCC2)C1=O (stereo not drawn)	Peg3 prom inh-1 101.5 (no result: TRPM1 prom inh) | Peg3 prom inh-2 76.6
CCCCn1c(=O)[nH]c(=O)c2c1nc(CN1C(=O)c3ccccc3S1(=O)=O)n2CCC	none
C/C(=N\NC(=O)c1nnn(-c2nonc2N)c1CN1CCc2ccccc21)c1ccccc1O	Peg3 prom inh-1 55.3, Shn3 3UTR inh inconclusive | Peg3 prom inh-2 66.5
CNCc1ccccc1Sc1cccc2ccccc12	none
CC(C)N1CCc2c(sc(NC(=O)c3cc4cc([N+](=O)[O-])ccc4s3)c2C(N)=O)C1	Peg3 prom inh-1 96.8 (no result: TRPM1 prom inh) | Peg3 prom inh-2 97.9
Cc1ccsc1/C=N/Nc1cccc(C(=O)O)c1	Peg3 prom inh-1 85.9, TRPM1 prom inh 95.7, HIF-2a block 85.5 | Peg3 prom inh-2 73.7
S=c1[nH]nc(Cn2cnc3ccccc32)n1-c1ccccc1	none
O=C1NC(=S)S/C1=C/c1ccc(N2CCOCC2)o1	none

Compound activity deposited in PubChem BioAssay by several laboratories.
